Compound activity: PubChem BioAssay, National Center for Advancing Translational Sciences (NCATS)
TRb SRC2 PPI: disrupts binding of human TR beta to SRC2. TRbeta-SRC2 peptide binding, fluorescence polarization; receptor liganded with 1 µM T3. 280,000 tested, 0.065% active. Potency, µM (highest dose often 106 µM), inactives show at the top dose activity change, negative = inhibition, usual class: inhibitors. P10828;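 also: potency is read from the fitted curve at half-maximal effect; plate controls were bound peptide for no effect and peptide without receptor for full effect; nearly all actives have a fitted effect of over 50% in size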
Target sequence (P10828 whole entry, looked up): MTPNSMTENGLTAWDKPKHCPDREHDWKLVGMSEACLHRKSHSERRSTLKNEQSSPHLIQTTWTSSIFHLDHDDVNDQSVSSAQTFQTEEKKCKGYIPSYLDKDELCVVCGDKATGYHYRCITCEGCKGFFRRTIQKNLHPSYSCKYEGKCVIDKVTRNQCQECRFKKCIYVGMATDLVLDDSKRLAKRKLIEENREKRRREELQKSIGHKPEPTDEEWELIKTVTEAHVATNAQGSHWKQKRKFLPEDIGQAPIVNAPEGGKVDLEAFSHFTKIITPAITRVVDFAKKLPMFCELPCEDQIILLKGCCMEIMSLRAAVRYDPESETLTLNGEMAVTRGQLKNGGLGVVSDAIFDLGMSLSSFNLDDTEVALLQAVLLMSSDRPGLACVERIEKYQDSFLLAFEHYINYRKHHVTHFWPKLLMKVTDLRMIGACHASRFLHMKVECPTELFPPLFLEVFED
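Compounds were added to 0.6 uM TRb ligand-binding domain and 20 nM Texas Red-labeled SRC2 peptide in Tris buffer containing 1 uM T3, incubated 5 hr at ambient temperature, then read by fluorescence polarization.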
CBFb RUNX1 block: blocks binding between human CBF-beta and RUNX1; 230,000 tested, under 10 active; Potency, µM (titrated, usually from 59.8 µM), without a hit: at the highest dose activity, negative = inhibition, usual class: inhibitors; AID 1477; AlphaScreen CBFb-His/RUNX1-biotin binding, biochemical; Q01196+Q13951; also: % of control where 0% means no effect
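Bead-based AlphaScreen assay; binding partners His-tagged CBF-beta and biotinylated RUNX1 at 30 nM each. Compound exposure 15 min after a 20-min protein preincubation; bead step 90 min; all steps at room temperature.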
ERG-DNA inh: ERG Ets/DNA interaction inhibition | AID 624246 | fluorescence polarization, His-ERG Ets domain / labelled DNA | 370,000 tested, 0.028% active | Potency, µM (highest dose often 76.9 µM), inactives show at the highest dose FP activity, negative = inhibition, hits mostly inhibitors; active = well fitted inhibition curve with a large enough effect in the polarisation, with a control signal flat; inconclusive = small, poorly fitted or top-dose-only effect, or effect the other way, or a change in a side signal; inactive = no such curve, though single readings can be large or run the other way; the % refers to the polarisation;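 also: polarization taken with two DNA probes labelled with fluorescein and Texas red; potency is read from the fitted curve at half-maximal effect; % of control where 0% means no effect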
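His-tagged ERG Ets domain (1 uM in the protein solution; 300mM KCl, 50mM Tris-HCl, 1mM EDTA, 1mM DTT, pH 7.5) received compound, then a probe mix of 5 nM fluorescein-DNA and 100nM Texas-615-DNA. Fluorescence polarization was read for both dyes.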
TexasRed fluor: Texas Red fluorescence interference in TRb-SRC2 counter-screen; TRb/SRC2 Texas Red total fluorescence interference; Potency, µM (series often up to 106 µM), without a hit: at the top dose fluorescence change, negative = quenching; 280,000 tested, 0.29% active; AID 1479; active = well fitted curve in either direction with a large enough effect; inconclusive = small, poorly fitted or top-dose-only effect; also: potency is read from the fitted curve at half-maximal effect; % is scaled to controls: 0 for no effect and ±100 for the full control effect
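Flags fluorescent or light-absorbing compounds by total fluorescence, S + 2P, at 555 nm excitation and 632 nm emission. Mixture: 20 nM Texas Red SRC2 peptide, 0.6 uM human TRb LBD, 1 uM T3, 5% DMSO; compound exposure 5 h at ambient temperature.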
GoLoco inh red: blocks human Gai1 binding to RGS12 GoLoco peptide, red readout | Gai1:RGS12 GoLoco peptide FP, rhodamine, 10 min | Potency, µM (series often up to 61.6 µM), inactives show at the top dose activity, negative = inhibition, usual class: inhibitors | 230,000 tested, 0.44% active; active = well fitted inhibition curve with a large enough effect, not every such curve was filed as active; inactive = no such curve, though single readings can be large or run the other way; also: potency is read from the fitted curve at half-maximal effect; % is scaled to controls: 0 for no effect and ±100 for the full control effect; nearly all actives have a fitted effect of over 30% in size
Active calls of the source: *; ! = not active in a repeat; [ ] = dose if it differs, or a comment. Shown is part of a subset that was picked to be rich in hits. Unless noted, calls follow the shape of the dose curve; as a rule, active = well fitted curve in the direction sought with a large enough effect; inconclusive = small, poorly fitted or top-dose-only effect, or another doubt; inactive = no such curve, though single readings can be large; an effect the other way counts as inactive or inconclusive.

For Cc1ccc2[nH]c(=O)c(CN(C(=O)c3cccc(Cl)c3)C(C)(C)C)cc2c1 the results were TRb SRC2 PPI -18.0%[53 µM], ERG-DNA inh -2.8% and TexasRed fluor 31.6µM*[quencher].
For O=C(NCc1ccc(F)cc1)C1CCN(c2ncnc3c2nc2n3CCCCC2)CC1 the results were TRb SRC2 PPI -3.5%, ERG-DNA inh -0.5% and TexasRed fluor 2.3%.
`CCCCCCCCC[n+]1cccc2c3ccccc3ccc21` gave TRb SRC2 PPI -7.9%, CBFb RUNX1 block -2.4%, ERG-DNA inh 3.6%, TexasRed fluor -1.4% and GoLoco inh red -6.1%.
`Cc1cc2nc(-c3cccc(NC(=O)COc4ccc(Cl)c(C)c4)c3)oc2cc1C` gave TRb SRC2 PPI 2.6%, ERG-DNA inh -0.2% and TexasRed fluor 1.2%.
For Cc1ccc(NS(=O)(=O)c2c(C(=O)N3CCCCCC3)c(C)n(C)c2C)cc1C the results were ERG-DNA inh 2.5%.
Nc1ccc(N2CCCCCC2)cc1 was read as TRb SRC2 PPI 44.7µM*, CBFb RUNX1 block inconclusive, TexasRed fluor 24.8% and GoLoco inh red -9.9%.
`CCn1c(SCC(=O)N2CCCCCC2)nc2ccccc2c1=O` gave ERG-DNA inh 11.1%.
CO[C@]12C[C@@H](COC(=O)c3cncc(Br)c3)CN(C)[C@@H]1Cc1cn(C)c3cccc2c13 was read as TRb SRC2 PPI -4.5%, CBFb RUNX1 block inconclusive, TexasRed fluor -0.5% and GoLoco inh red 12.6µM*!.
CC(=O)Nc1ccc(NC(=O)C(c2ccccc2)N2Cc3ccccc3C2=O)cc1 (centres undefined) was read as TRb SRC2 PPI -17.0%, ERG-DNA inh 5.1% and TexasRed fluor 100µM*[quencher].
`COc1cccc(-c2ncc3ccccc3c2COC(=O)CCC(=O)O)c1` gave ERG-DNA inh -5.8%.
Screening CCN1/C(=C2\C(=O)N(c3ccccc3)N=C2C)C=Cc2cc(C)ccc21 returned TRb SRC2 PPI -2.8%, CBFb RUNX1 block 2.1%, ERG-DNA inh 2.5%, TexasRed fluor -2.9% and GoLoco inh red 3.55µM*.
`CC1COCc2cc3c(cc21)C(C)(C)C(C)C3(C)C` (centres undefined) gave TRb SRC2 PPI 4.7%[201 µM] and TexasRed fluor -2.1%[201 µM].
For Cc1ccc2c(c1)S/C(=C/c1ccc[n+](C)c1)N2CCO the results were TRb SRC2 PPI 3.8%, CBFb RUNX1 block -1.3%, ERG-DNA inh 0.7%, TexasRed fluor -1.2% and GoLoco inh red 8.91µM*.
`CCCn1cc(S(=O)(=O)c2ccccc2)c(=O)c2cc(F)c(N3CCCC(C)C3)cc21` (centres undefined) gave TRb SRC2 PPI 1.0%, ERG-DNA inh -2.7% and TexasRed fluor -6.5%.
For CCOC(=O)c1c(CSc2ccc(C)cc2)n(C)c2cc(Br)c(O)c(CN(C)C)c12 the results were TRb SRC2 PPI 1.0%, CBFb RUNX1 block inconclusive, ERG-DNA inh 1.5%, TexasRed fluor -3.3% and GoLoco inh red -5.8%.
CNC(=O)c1ccccc1 was read as TRb SRC2 PPI 2.6%, CBFb RUNX1 block 6.5%[21.7 µM], TexasRed fluor -0.7% and GoLoco inh red 2.3%.
`CCOC(=O)c1cccc(Nc2cc(-c3ccccc3)ncn2)c1` gave TRb SRC2 PPI -17.8%, ERG-DNA inh 4.7% and TexasRed fluor 0.316µM*[quencher].
`CCCn1cc(S(=O)(=O)c2cc(C)ccc2C)c(=O)c2cc(F)c(N3CCOCC3)cc21` gave TRb SRC2 PPI inconclusive, ERG-DNA inh 1.9% and TexasRed fluor 25.1µM*[quencher].
CN1CCN(c2cc(N3CCN(C(=O)c4ccco4)CC3)c3c4c(onc24)-c2ccccc2C3=O)CC1 was read as ERG-DNA inh -19.0%.
O=C(Cn1c(-c2cccs2)cc2ccccc21)N1CCN(c2ccccc2F)CC1 was read as TRb SRC2 PPI -27.1%, ERG-DNA inh 5.8% and TexasRed fluor 100µM*[quencher].
N[C@H](Cc1ccc(O)c(O)c1)C(=O)O was read as TRb SRC2 PPI 0.1%, TexasRed fluor 28.2µM*![quencher] and GoLoco inh red -8.5%.
`CCc1ccc(S(=O)(=O)Nc2cc3c(cc2C)n(C)c(=O)c(=O)n3C)cc1` gave TRb SRC2 PPI 5.6%, ERG-DNA inh -2.7% and TexasRed fluor -4.3%.
COc1ccccc1N1CCN(/N=C/c2cc(OC)c(O)c(OC)c2)CC1 was read as TRb SRC2 PPI -4.3%, CBFb RUNX1 block -7.2%, ERG-DNA inh 4.1%, TexasRed fluor 1.0% and GoLoco inh red 2.82µM*.
CCOc1ccc(NC(=O)C2CCN(C(=O)N3CC(C)Oc4ccc(Cl)cc43)CC2)cc1 (centres undefined) was read as TRb SRC2 PPI -15.5%, ERG-DNA inh 0.2% and TexasRed fluor 100µM*[quencher].
For Cc1ccc2c(c1)-c1nc(-c3ccc(Cl)cc3)cc(-c3coc4ccccc4c3=O)c1CO2 the results were TRb SRC2 PPI -0.2%, ERG-DNA inh 0.2% and TexasRed fluor 10µM*[quencher].
`COc1ccc(C2C(C(=O)c3cccs3)=C(O)C(=O)N2c2nncs2)cc1` (centres undefined) gave TRb SRC2 PPI 1.0%, CBFb RUNX1 block 4.4%, ERG-DNA inh 2.6%, TexasRed fluor 1.5% and GoLoco inh red 1.78µM*.
Screening Oc1ccccc1/C=N/n1c(COc2ccccc2)n[nH]c1=S returned ERG-DNA inh 28.2µM*.
`O=Cc1ccccc1C=O` gave TRb SRC2 PPI inconclusive, TexasRed fluor 39.8µM*[quencher] and GoLoco inh red 6.3%.
`Brc1ccc(Oc2ccc(Br)cc2)cc1` gave TRb SRC2 PPI 1.0%[201 µM] and TexasRed fluor -2.8%[201 µM].
Screening CN=C(N)NCC1CCOC1 (centres undefined) returned TRb SRC2 PPI 2.4%[201 µM] and TexasRed fluor 1.4%[201 µM].
Cc1cc(=O)n(Cc2cccc(Br)c2)c2c1c(C)nn2-c1ccccc1 was read as TRb SRC2 PPI 4.7%, ERG-DNA inh -2.5% and TexasRed fluor 2.5%.
`CCOc1cc(/C=C2\C(=O)N(c3nc(-c4ccc(Br)cc4)cs3)N=C2c2ccccc2)ccc1O` gave TRb SRC2 PPI 20.4%, CBFb RUNX1 block inconclusive, ERG-DNA inh 14.3%, TexasRed fluor 28.2µM*[quencher] and GoLoco inh red 99.7%.
`CCN1/C(=C/C=C/c2oc3ccc4ccccc4c3[n+]2CC)Oc2ccc3ccccc3c21` gave TRb SRC2 PPI 10µM*, CBFb RUNX1 block inconclusive, ERG-DNA inh 100.4%, TexasRed fluor 50.1µM*[fluorescent] and GoLoco inh red -159.6%.
